# Experimental data taken from the supplement of paper PMC6763611.
# System: Plasmodium falciparum NF54
# Experiment: growth inhibition relative to untreated control; higher = more inhibition
# Settings: 72 h
# How it was run: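 Ring-stage P. falciparum NF54 parasites at 1% hematocrit and 1% parasitemia were dispensed at 100 μL/well into dark 96-well half-area plates and given a single dose of test compound at 5 μM or 1 μM for 72 h at 37 °C. Incubation took place in minimal RPMI, either alone or supplemented with the chorismate end-products folate (2.2 μM), pABA (7.3 μM), pHBA (7.3 μM), tyrosine (111 μM), phenylalanine (90 μM) and tryptophan. Growth inhibition was determined with SYBR Green relative to untreated wells, using uninfected erythrocytes for background.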
# [1] = 1 µM, MM + chorismate end-products (CM screening medium)
# [2] = 5 µM, MM + chorismate end-products (CM screening medium)
Compound,growth inhibition [1],"growth inhibition (1 µM, minimal medium (MM))",growth inhibition [2],"growth inhibition (5 µM, minimal medium (MM))"
OCCc1ccc(Nc2nccc(-c3nnc4ccccn34)n2)cc1,82.3%,80.1%,65.5%,52.1%
CC(C)(C)c1cc(C(=O)Nc2cccnc2)cc(C(=O)Nc2cccnc2)c1,88.9%,94.2%,87.5%,88.6%
CN(C)c1cc(NC(=O)Nc2ccccc2)c2ccccc2n1,96%,95.6%,88.6%,87.9%
COc1cc(C(F)(F)F)nc2ccc(C)c(N)c12,< 0%,30.2%,< 0%,< 0%
Cc1cc(C)c2cc(C(=O)NC3CCCCCCC3)[nH]c2c1,34.2%,0.728%,55.4%,< 0%
CC(C)(C(=O)Nc1ccc(F)cc1)n1cc(-c2ccccc2F)cn1,0.0824%,< 0%,5%,15.7%
CC(C)(C)c1cc(C(=O)N2CCN(c3nccnc3C#N)CC2)n(Cc2ccccc2)n1,73.4%,> 100%,92.9%,92%
CCn1ncc2c(NC3CCOCC3)c(CNC(=O)c3ccnn3C)c(C)nc21,63.5%,> 100%,92.6%,91.4%
C[C@H](c1ccc2c(c1)CCCC2)N(C)c1ncc2c(N)nc(N)nc2n1,8.99%,2.84%,36%,15.3%
COc1ccccc1CNC(=O)c1cc(C2CC2)nc2c1cnn2C(C)C,82.9%,79.8%,87.1%,91.4%
O=C(c1cc2ccccc2o1)N1CCN(Cc2ccc3c(c2)OCO3)CC1,15.1%,12.4%,< 0%,< 0%
COC(=O)c1c(NC(=O)c2c(F)c(F)c(F)c(F)c2F)sc2c1CCCCC2,26.9%,25.7%,< 0%,< 0%
c1ccc(Oc2ccc(-c3cncc(-c4ccc5[nH]ccc5c4)n3)cc2)cc1,> 100%,< 0%,86.5%,91.5%
Nc1nccc2ccc(-c3ccc4nccn4c3)cc12,> 100%,> 100%,97.8%,88.2%
O=C(Nc1nc(-c2ccccn2)cs1)c1cncn1-c1ccccc1,25.9%,7.24%,65%,< 0%
COc1cccc(NC(=O)c2c(NC(=O)c3cccnc3)sc3c2CCC3)c1,47.5%,9.66%,53.5%,8.07%
Cc1cc(O)nc(-n2nc(C)cc2C)n1,5.27%,< 0%,< 0%,< 0%

Compound,growth inhibition [1],"growth inhibition (1 µM, minimal medium (MM))",growth inhibition [2],"growth inhibition (5 µM, minimal medium (MM))"
CC(C)C(C(=O)Nc1ccc(S(=O)(=O)N(C)C)cc1)c1ccc(Cl)cc1 (configuration not stated),96.6%,94.8%,98.6%,90.3%
CCOc1ccc2cc(-c3nn(C(C)(C)C)c(N)c3C(N)=O)cnc2c1,11%,18.1%,3.3%,< 0%
Cc1cc(NC(=O)c2ccc(Oc3ccc(Cl)cc3O)o2)no1,8.1%,27.1%,24.4%,34.9%
CNC(=O)c1nn(C)c2c1C(C)(C)Cc1cnc(Nc3ccc(N4CCN(C)CC4)cc3)nc1-2,64.5%,73.6%,88%,87.2%
COc1ccc(-c2nc(-c3cccc(NC(=O)Cc4ccc(F)cc4)c3)no2)cc1OC,46.5%,42.7%,91.6%,80.9%
CCc1cc(=O)n(C)c(SC(C)C(=O)Nc2ccc(F)cc2)n1 (configuration not stated),< 0%,2.62%,96.9%,94.5%
CN1CCN(S(=O)(=O)c2ccc(-c3ccc4c(Nc5ncc(Cl)cn5)ccnc4c3)cc2)CC1,96.5%,96.3%,99%,88.6%
CN1CCN(c2nccc3[nH]c(-c4cccc(F)c4)cc23)CC1,< 0%,58.4%,99%,90%
CC[C@@H]([C@H](C)O)n1ncn(-c2ccc(N3CCN(c4ccc(OC[C@@H]5CO[C@@](Cn6cncn6)(c6ccc(F)cc6F)C5)cc4)CC3)cc2)c1=O,45.5%,50.3%,88.9%,83.4%
COc1ccc(C2=NN(C3CCCCCC3)C(=O)[C@@H]3CC=CC[C@H]23)cc1OCCCCOc1ccc(-c2nnn[nH]2)cc1,19%,16.4%,44.9%,48.6%
CC(Oc1cccc(Cl)c1)C(=O)Nc1ccc2oc(-c3ccncc3)nc2c1 (configuration not stated),< 0%,2.28%,< 0%,3.02%
O=C(Nc1nc(-c2ccccn2)cs1)C1CC1c1ccccc1F (configuration not stated),16%,< 0%,54.3%,26.1%
CO[C@@H](C(=O)N1Cc2[nH]nc(NC(=O)c3ccc(N4CCN(C)CC4)cc3)c2C1)c1ccccc1,45.1%,55.3%,90%,90.1%
Cc1ccc(S(=O)(=O)N2CCN(C(=O)c3cc(-c4ccccc4)n[nH]3)CC2)cc1,94.2%,87.1%,82.9%,88.6%
Cc1ccccc1C(=O)N1N=C(Nc2ccccc2)SC1(C)C,49.8%,9.58%,< 0%,5.01%
Cc1cnc(N2CCN[C@@H](Cc3ccccc3)C2)nc1Oc1ccc(-n2ccnc2)cc1,93.8%,92.3%,99.9%,98.2%
